From PubChem BioAssay
A selection: hits, their analogues and other compounds. The true share with any hit is near 7.4%.
Rab9 promoter act: activators of Rab9 promoter; Huh7 Rab9 promoter-luciferase reporter, luminescence, 24 h; Potency, µM (doses to about 9.22 µM), usual class: activators; 320,000 tested, 2.8% active; AID 485297; further: nearly all actives have a fitted effect of over 60% in size
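Rab9 promoter-driven luciferase in stably transfected Huh7 cells; 1500 cells/well rested 2 h, exposed to compound in DMSO for 24 h at 37 °C, 5% CO2. Luminescence read 10 min after adding luciferase reagent at ambient temperature.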
NPC1 prom act: activators of NPC1 promoter. Huh7 NPC1 promoter luciferase reporter, 24 h. Potency, µM (top dose mostly 9.22 µM), usual class: activators. 320,000 tested, 2.4% active; further: nearly all actives have a fitted effect of over 60% in size
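Huh7 cells stably carrying NPC1 promoter–luciferase, plated in Opti-MEM with 10% FBS for 2 h, were exposed to compound in DMSO for 24 h at 37 °C; luciferase reagent was added for 10 min and luminescence read.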
ELG1 genotox: induces genotoxicity in HEK293T cells with luciferase-tagged ELG1; Potency, µM (top dose mostly 46 µM), hits mostly activators; HEK293T ELG1-luciferase reporter, luminescence, 16 h; 330,000 tested, 1.3% active; further: nearly all actives have a fitted effect of over 60% in size
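16 hr compound incubation (37 °C, 5% CO2) of HEK293T cells carrying luciferase-tagged ELG1; luciferase then measured by ONE-Glo luminescence after 30 min at RT.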
Luc counter: Kinase-Glo luciferase inhibition (counter-screen); AID 1379; Q27757; 200,000 tested, 0.28% active; Potency, µM (highest dose often 38.3 µM), hits mostly inhibitors; Kinase-Glo luciferase, ATP luminescence, 8 min; further: nearly all actives have a fitted effect of over 60% in size
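Inhibition of Kinase-Glo luciferase light generation was assessed at 10 uM ATP in pH 7.2 imidazole buffer, with luminescence measured after eight minutes at ambient temperature.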
SMN2 splice up: increases expression of the SMN2 splice variant; HEK293 SMN2-luciferase splicing reporter, luminescence, 30-36 h; Potency, µM (top dose mostly 46.1 µM), most hits filed as activators; 210,000 tested, 2.8% active; further: nearly all actives have a fitted effect of over 55% in size
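HEK293 cells carry an SMN2 minigene-luciferase reporter in which exon 7 inclusion puts luciferase in frame. Cells were seeded at 2000 cells/well, attached for 10-12 hours, then exposed to compounds for 30-36 hours at 37C before ONE-Glo luminescence.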
FLuc counter: counter-screen for miR-21 project: firefly luciferase inhibitors or activators | P08659 | purified FLuc, Km substrates, luminescence inhibition | Potency, µM (doses to about 57.5 µM), most hits filed as inhibitors | 360,000 tested, 6.9% active | AID 588342; further: nearly all actives have a fitted effect of over 55% in size
Target sequence (P08659 whole entry, looked up): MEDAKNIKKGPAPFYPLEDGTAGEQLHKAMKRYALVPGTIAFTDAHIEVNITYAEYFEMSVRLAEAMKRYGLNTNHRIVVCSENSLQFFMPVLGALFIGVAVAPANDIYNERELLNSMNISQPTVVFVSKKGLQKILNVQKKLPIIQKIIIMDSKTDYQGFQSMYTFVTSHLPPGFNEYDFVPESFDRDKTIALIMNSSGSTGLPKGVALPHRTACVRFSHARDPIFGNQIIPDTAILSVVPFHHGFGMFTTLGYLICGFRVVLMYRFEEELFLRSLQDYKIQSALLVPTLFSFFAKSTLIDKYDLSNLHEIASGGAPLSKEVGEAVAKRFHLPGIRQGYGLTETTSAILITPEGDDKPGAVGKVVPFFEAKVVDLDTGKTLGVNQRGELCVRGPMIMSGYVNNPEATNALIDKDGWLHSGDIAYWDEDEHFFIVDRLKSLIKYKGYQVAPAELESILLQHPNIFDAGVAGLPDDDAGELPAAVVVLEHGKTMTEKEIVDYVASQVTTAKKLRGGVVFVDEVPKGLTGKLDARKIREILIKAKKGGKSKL
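Purified P. pyralis luciferase (10nM final) with 10uM D-luciferin and 10uM ATP (Km levels) in 50mM Tris acetate pH 7.5, 10mM Mg acetate, 0.01% Tween-20, 0.05% BSA; qHTS 6-point titration, ~60 µM downward; luminescence read.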
Numbers stand for hits; n = inactive; u = inconclusive; x = no result given; ! = not confirmed by another sample. The call rests on the fitted dose curve; in most records, active means well fitted curve in the direction sought with a large enough effect; inconclusive means small, poorly fitted or top-dose-only effect, or another doubt; inactive means no such curve, though single readings can be large; an effect the other way counts as inactive or inconclusive.

SMILES | Rab9 promoter act | NPC1 prom act | ELG1 genotox | Luc counter | SMN2 splice up | FLuc counter
Fc1ccc2nc(Nc3nc4c(F)cccc4s3)sc2c1 | u | u | n | n | u | 9.5µM
CCn1c2ccccc2c2nc3cc(OC)c(OC)cc3nc21 | n | n | n | x | x | 8.49µM
CCCCC(=O)N(C)C | x | x | x | x | n | x
CC(C)COC(=O)/C(C#N)=C\c1ccc(-c2ccccc2Cl)o1 | x | x | x | x | n | u
CCOc1ccc(S(=O)(=O)n2nnc3ccccc32)cc1C | n | n | n | n | n | n
Cc1ccccc1C(=O)Nc1ccccc1C(=O)N/N=C\c1ccco1 | n | n | n | n | n | u
Cc1cc(-c2cccc([N+](=O)[O-])c2)nc2ccc3ccccc3c12 | u | u | n | n | n | 2.7µM
CN(C)C(=O)CCc1ccc2c3c([nH]c2c1)[C@]1(C)[C@@H](C(=O)N2CCOCC2)C[C@H](CC(=O)NCCC2=CCCCC2)C(=O)N1CC3 | x | x | n | x | x | x
Cn1c(=O)cc(SCC(=O)N2CCN(c3ccc(F)cc3)CC2)c2ccc(Cl)cc21 | x | x | x | x | n | n
Cc1ccccc1-c1noc(-c2cc(-c3ccc(F)cc3)n[nH]2)n1 | x | x | x | x | x | n
CC(C)(C)c1ccc(/C=C/C(=O)Nc2ccncc2)cc1 | n | n | n | n | n | 4.78µM
Cc1nn2c(-c3ccccc3)nnc2c2ccccc12 | u | u | u | n | 5.62µM | 19µM
Cc1ccc(C(=O)O/N=C(\N)c2ccccn2)c(Cl)c1 | 0.708µM | u | u | x | x | 0.019µM
O=C(O)c1ccc2c(c1)C(=O)N(c1cccc(-c3nc4ccccc4s3)c1)C2=O | n | n | n | n | x | 2.4µM
CCCCCN(C(=O)CCC(=O)OCC(=O)c1cccc(OC)c1)c1c(N)n(CCCC)c(=O)[nH]c1=O | n | n | n | x | x | n
CCCc1cc(=O)[nH]c(Nc2cc(Cl)ccc2OC)n1 | x | x | x | x | n | n
Cc1ccc(C(=O)NCC(=O)OC(C)C(=O)NCCC2=CCCCC2)cc1C (centres undefined) | n | n | n | n | n | n
Clc1ccc(-n2cc(COCc3ccccc3)nn2)cc1 | 0.89µM | 0.89µM | u | n | 13µM | 1.9µM
CN(C)S(=O)(=O)c1ccc(-c2csc(N/N=C/c3ccco3)n2)cc1 | n | n | n | x | x | n
Cc1cccc(NS(=O)(=O)c2nnc(NC(=O)C3CCCCC3)s2)c1 | n | n | n | x | x | 6.75µM!
CNc1ccccc1C(=O)OCC(=O)c1ccc(F)cc1 | n | n | n | n | n | 5.4µM
N/C(=N\OC(=O)c1ccc2ccccc2c1)c1ccccc1Cl | 4µM | 3.2µM | 23µM | x | x | 1.9µM
Cc1ccc(C(=O)COC(=O)c2ccc(Cl)c(N)c2)s1 | 3.16µM | u | n | x | x | 1.35µM
COc1cc(/C=C2\SC(=S)N(NC(=O)c3cccnc3)C2=O)ccc1O | n | n | n | x | x | 16.9µM
O=C(Cn1nnc(-c2ccccc2Cl)n1)N1CCCCC1 | 4µM | u | u | x | x | 17µM
SMILES | Rab9 promoter act | NPC1 prom act | ELG1 genotox | Luc counter | SMN2 splice up | FLuc counter
Cc1ccccc1N1CCN(S(=O)(=O)c2nnc(NC(=O)c3ccco3)s2)CC1 | n | n | n | x | x | n
COc1ccc(NC(=O)CN2C(=O)NC3(CCCC3)C2=O)cc1 | n | u | n | x | x | n
Cc1nn(-c2ccccc2)c(C)c1/C=N/n1c(-c2ccc(Cl)cc2)n[nH]c1=S | n | n | n | n | n | n
O=C(O)c1ccc2nc(-c3cc4cc(Cl)ccc4oc3=O)[nH]c2c1 | x | x | x | x | x | 21µM
O=C(CSc1ncccc1-c1nc2ccccc2[nH]1)N1CCN(c2ccccc2F)CC1 | n | n | n | n | n | 19µM
Fc1cccc(/C=N/Nc2ccccn2)c1 | 3.2µM | 3.2µM | u | n | u | 12µM
CC1=NNC(=O)C1CC(=O)N/N=C/C(Br)=C/c1ccccc1 (centres undefined) | n | n | n | x | x | n
O=C(N/N=C/c1cccnc1)c1ccc2ccccc2c1O | n | n | u | x | x | 5.36µM
COc1cc(/C=C2/C(=O)NN(c3cccc(C)c3)C2=O)cc([N+](=O)[O-])c1O | n | n | n | n | n | 21µM
Brc1ccc2[nH]c3c(c2c1)CCC3 | n | n | n | x | x | n
O=C(COc1ccccc1[N+](=O)[O-])N1CCCc2ccccc21 | n | n | n | x | x | n
Fc1ccc(-c2nc3c(Cl)cc(C(F)(F)F)cn3c2Cl)cc1 | n | n | 16.4µM | n | 17.8µM | u
Cc1cc(C)n(C(C)CC(=O)Nc2cccc(C(F)(F)F)c2)n1 (centres undefined) | x | x | x | x | x | n
